PubChem BioAssay AID1347404 (Pan Lab, Icahn School of Medicine at Mount Sinai, 2020)
About 860 (0.61%) of roughly 140,000 compounds were called active. Cut-off read from the data, not from the text of the source: active = inhibition above about 25%; inactive = the rest. Shown is part of a subset that was picked to be rich in actives.

target: E3 ubiquitin-protein ligase RBX1 (Homo sapiens) + Cullin-1 (Homo sapiens) (UniProt P62877+Q13616); experiment: inhibitors of human ROC1-CUL1 ubiquitin ligase activity (AID 1347404); conditions: in vitro K48 di-Ub FRET, acceptor:donor ratio, 45 min; at 10 µM; active compounds read high
Sequence (P62877 whole entry, looked up): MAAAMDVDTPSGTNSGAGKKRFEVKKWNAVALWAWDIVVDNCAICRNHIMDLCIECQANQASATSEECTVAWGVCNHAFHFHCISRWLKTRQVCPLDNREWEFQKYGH
Sequence (Q13616 whole entry, looked up): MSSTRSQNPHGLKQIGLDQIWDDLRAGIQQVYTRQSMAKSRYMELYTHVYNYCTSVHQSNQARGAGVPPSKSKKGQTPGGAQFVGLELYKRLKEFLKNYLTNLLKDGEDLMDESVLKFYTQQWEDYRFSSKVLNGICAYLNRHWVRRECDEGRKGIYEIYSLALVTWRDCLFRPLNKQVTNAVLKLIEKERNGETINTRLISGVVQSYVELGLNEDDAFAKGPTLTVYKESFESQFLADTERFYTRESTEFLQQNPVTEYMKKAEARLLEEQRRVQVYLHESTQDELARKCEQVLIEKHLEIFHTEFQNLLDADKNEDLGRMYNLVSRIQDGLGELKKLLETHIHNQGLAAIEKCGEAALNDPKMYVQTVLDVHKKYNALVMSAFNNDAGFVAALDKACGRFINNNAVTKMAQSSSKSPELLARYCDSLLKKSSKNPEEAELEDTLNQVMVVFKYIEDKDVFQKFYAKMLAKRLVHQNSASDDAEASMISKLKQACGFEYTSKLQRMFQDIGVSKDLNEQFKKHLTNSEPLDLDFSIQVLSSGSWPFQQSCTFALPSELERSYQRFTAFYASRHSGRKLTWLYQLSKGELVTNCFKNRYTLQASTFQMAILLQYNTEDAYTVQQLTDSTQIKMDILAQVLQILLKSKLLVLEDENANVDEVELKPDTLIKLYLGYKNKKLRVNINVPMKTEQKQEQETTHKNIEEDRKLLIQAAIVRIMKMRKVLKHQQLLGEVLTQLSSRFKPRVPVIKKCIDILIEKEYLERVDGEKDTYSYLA

inhibition, inactive:
COCCN(C)C(=O)c1cc(NC(=O)c2ccccc2)cc2ncn(C3CCCC3)c12 12.6%, c1cc2nsnc2cc1CN1CCCC(Nc2ccc3c(c2)OCO3)C1 (configuration not stated) 2.61%, N#Cc1cccc(-c2cccc(-c3ccn[nH]3)c2)c1 2.7%, Brc1ccc(C#Cc2cccs2)cc1 -4.29%, Cc1cc(C)cc(N2CC(C(=O)N3CCc4ccccc4C3)CC2=O)c1 (configuration not stated) 6.46%, Cc1ccc(CCC(=O)NCc2ccc(Cl)cc2)cc1 -2.97%, CC(=O)Nc1ccc(OC(=O)c2cccc(C)c2)cc1 -0.55%, CCCC(=O)NC(=S)Nc1ccccc1Sc1ncnc2scc(-c3ccccc3)c12 3.87%, CCN(Cc1nccn1C)C(=O)c1ccc(N(C)CC2CCCCN2C)nc1 (configuration not stated) -0.562%, CC1=Nc2nnnn2C(c2ccc(Br)cc2)C1C(=O)Nc1ccccc1 (configuration not stated) 0.6%, OCc1ccc(-c2cc(Cl)cc(Cl)c2)o1 -5.33%, CC1(C)N=C(SCc2ccccc2Cl)c2ccccc2N1 -9.73%, CN1CCC2(CC1)CC(=O)NC2=O -1.86%, Cc1ccccc1Cn1cc(C(=O)N2CCN(C3CCCC3)CC2)nn1 14.7%, CCOC(=O)C1(CCOC)CCN(Cc2ccc(C#CCCO)cc2)CC1 -1.32%, COc1cc(/C=C(/C)[N+](=O)[O-])c2c(c1Br)CCCO2 -18%, C=CCNC(=O)C1CCN(S(=O)(=O)N(C)C)CC1 8.77%, Cc1nn(-c2ccccc2)c(Cl)c1C1c2c(n[nH]c2-c2ccccc2)OC(=N)C1C#N (configuration not stated) -6.2%, CCc1ccc(-c2cc(C(F)(F)F)n3nc(C(=O)N(C)Cc4cnn(C)c4C)cc3n2)s1 -10.3%, CC(C)C1=NN2C(=N)/C(=C/c3cccc(OCc4ccc(F)cc4)c3)C(=O)N=C2S1 -4.78%, Cc1nc2c(sc3nc4ccccc4nc32)c(=O)[nH]1 -2.71%, Cc1cnc(Sc2nccn2C)c([N+](=O)[O-])c1 -1.03%, CN1CCC(N2CCCC2C(=O)Nc2ccc(-c3cccc(F)c3)cc2)CC1 (configuration not stated) -3.33%, CCOC(=O)C1C(C)=NC(=O)NC1c1cn(-c2ccccc2)nc1-c1ccc(Cl)cc1 (configuration not stated) -6.88%, CN(C)S(=O)(=O)N1CCC(C(=O)Nc2ccc(Cl)c(C(F)(F)F)c2)CC1 6.61%, O=C(Nc1ccccc1Cl)c1cc(-c2ccc(Cl)s2)nc2ccccc12 -7.97%, Nc1c(C(=O)Nc2ccc(F)c(Cl)c2)sc2nc(-c3ccc(F)cc3)ccc12 -0.694%, COc1ccc(-c2n[nH]c(=O)c3ccccc23)cc1 0.605%, Clc1ccc(-c2csc(NN=C3c4ccccc4-c4ccccc43)n2)cc1 -3.38%, O=C(CSc1nc2scc(-c3ccccc3)c2c(=O)n1-c1ccccc1)c1ccccc1F 8.07%, CCn1cc(/C=C2\SC(=O)N(CC(=O)Nc3cccc(C)c3)C2=O)c2ccccc21 0.178%, CCN1C(=O)C(=Cc2ccc(-c3ccccc3)o2)C(=O)N(CC)C1=S -2.58%, Cc1ccc(-c2csc(NNC(=O)c3ccccc3)n2)cc1 -5.78%, COc1ccc2c(c1)CCCN2Cn1nc(COc2ccc(C3CCCCC3)cc2)n(C)c1=S 0.371%, Cc1noc(C)c1C(=O)CCCCCCCCCCCCCCC(=O)O -8.93%, CCOC(=O)C1=C(C)N=c2s/c(=C\c3cccnc3)c(=O)n2C1c1ccc(OC)c(Br)c1 (configuration not stated) -5.43%, N#CC1C(=N)OC2=C(C(=O)CCC2)C1c1ccsc1 (configuration not stated) 6.79%

inhibition, active:
Nc1scc2c1c(=O)oc1ccccc12 57%, Nc1c(S(=O)(=O)O)cc(Nc2ccc(-c3ccc(Nc4cc(S(=O)(=O)O)c(N)c5c4C(=O)c4ccccc4C5=O)cc3)cc2)c2c1C(=O)c1ccccc1C2=O 94.8%, N#Cc1c(-c2ccccc2)c(-c2ccccc2)n[nH]c1=O 49.7%, O=C(O)c1ccc2c(c1)[C@@H]1C=CC[C@@H]1[C@H](c1ccc3c4c(cccc14)CC3)N2 99.3%, Cc1ccc(NC(=O)c2c(N)sc3c2CCC3)c(C)c1 43.1%
